# Measured values taken from PubChem BioAssay (NCATS).
# Results filed as inconclusive are left out. Calls of active or inactive are those of the source. Unless noted, calls come from the whole dose curve; as a rule, active = well fitted curve in the direction sought with a large enough effect; inconclusive = small, poorly fitted or top-dose-only effect, or another doubt; inactive = no such curve, though single readings can be large; an effect the other way counts as inactive or inconclusive.
# How the values were obtained:
# [1] = Counterscreen for APE1 Inhibitors: Fluorescent Dye Displacement Validation Assay (AID 1707);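 note: plate controls were ThO with dsDNA and no compound for no effect and ThO without dsDNA for full effect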
# Method in brief: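 Counterscreen flags promiscuous DNA binders: compounds displacing ThO from duplex DNA (abasic THF site, 50 nM) reduce 540 nm emission (480 nm excitation). ThO 250 nM final; Tris-HCl pH 7.5 with NaCl, MgCl2 and Tween-20.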
# [2] = target: Endonuclease 4 (Escherichia coli (strain K12)) (UniProt P0A6C1); test: Counterscreen for APE1 Inhibitors: qHTS Validation Assay for Inhibitors of Endonuclease IV (AID 1708); note: % is set by controls: 0 for no effect and ±100 for the full control effect
# Method in brief: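 Read-out: fluorescence rise (ex 525/em 598 nm) from incision of a TAMRA/BHQ-2 double-stranded THF abasic-site substrate (50 nM), measured kinetically; third-minus-first read difference gave reaction progress. Enzyme 2 nM.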
# [3] = qHTS for differential inhibitors of proliferation of Plasmodium falciparum line GB4 (AID 1816); settings: Potency: Plasmodium falciparum GB4 proliferation inhibition;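 note: potency is the fitted concentration of half-maximal effect; parasite growth measured after 72 h incubation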
# [4] = qHTS for differential inhibitors of proliferation of Plasmodium falciparum line 3D7 (AID 1876); note: potency is the fitted concentration of half-maximal effect
# [5] = qHTS for differential inhibitors of proliferation of Plasmodium falciparum line Dd2 (AID 1882); settings: Potency: Plasmodium falciparum Dd2 proliferation inhibition; note: nearly all actives have a fitted effect of over 65% in size; note: potency is the fitted concentration of half-maximal effect;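 for activity change, negative = inhibition: compound exposure of 72 h on infected erythrocytes; plate controls were DMSO vehicle for no effect and 0.29 µM artemisinin for full effect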
# Method in brief: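 RBC culture, 0.3% parasitemia / 2.5% Hct final; cpd added by pin tool in DMSO; 72 h, 37 C, 5% CO2; lysis buffer + SYBR Green I, o/n RT dark; FI 485/535; norm. to artemisinin 0.29 uM and DMSO.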
# [6] = target: Ferritin light chain (Equus caballus) (UniProt P02791); test: qHTS Validation Assay for Identification of Novel General Anesthetics (AID 2323); note: % is set by controls: 0 for no effect and ±100 for the full control effect
# Sequence of Ferritin light chain (Equus caballus) (P02791 2-175 limits assumed): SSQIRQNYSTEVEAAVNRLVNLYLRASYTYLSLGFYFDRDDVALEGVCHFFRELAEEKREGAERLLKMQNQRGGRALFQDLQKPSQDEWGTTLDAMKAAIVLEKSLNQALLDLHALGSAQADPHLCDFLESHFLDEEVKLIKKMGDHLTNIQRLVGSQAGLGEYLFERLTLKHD
# Method in brief: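 Competitive displacement of the profluorescent anesthetic 1-AMA (50% saturated, PBS) from 10 uM apoferritin, 10 min, room temperature. Activity is normalized 380/535 nm fluorescence; concentration-response fitted with a four-parameter Hill equation.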
# [7] = target: ATP-dependent DNA helicase Q1 (Homo sapiens) (UniProt P46063); test: qHTS Validation Assay for Inhibitors of RecQ-Like Dna Helicase 1 (RECQ1) (AID 2353);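 note: plate controls were DMSO vehicle for no effect and enzyme-free control for full effect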
# Sequence of ATP-dependent DNA helicase Q1 (Homo sapiens) (P46063 whole entry, looked up): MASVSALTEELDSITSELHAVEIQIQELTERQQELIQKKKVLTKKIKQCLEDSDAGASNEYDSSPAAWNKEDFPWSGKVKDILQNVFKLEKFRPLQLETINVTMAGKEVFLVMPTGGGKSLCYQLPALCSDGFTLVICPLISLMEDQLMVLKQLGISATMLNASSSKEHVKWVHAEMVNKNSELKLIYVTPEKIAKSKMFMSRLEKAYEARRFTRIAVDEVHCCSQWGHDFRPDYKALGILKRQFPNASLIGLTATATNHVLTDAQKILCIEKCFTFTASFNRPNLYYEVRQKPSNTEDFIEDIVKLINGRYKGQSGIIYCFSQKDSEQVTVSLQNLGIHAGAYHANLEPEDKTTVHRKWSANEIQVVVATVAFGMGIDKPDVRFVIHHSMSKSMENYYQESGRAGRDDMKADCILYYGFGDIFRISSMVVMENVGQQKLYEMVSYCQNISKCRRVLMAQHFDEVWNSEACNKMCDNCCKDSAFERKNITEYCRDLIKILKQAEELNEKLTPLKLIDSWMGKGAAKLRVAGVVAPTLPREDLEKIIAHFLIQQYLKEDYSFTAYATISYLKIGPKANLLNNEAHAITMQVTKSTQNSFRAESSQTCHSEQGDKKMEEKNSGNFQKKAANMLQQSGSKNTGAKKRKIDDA
# Method in brief: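 RECQ1T1 50 nM; forked duplex (20 bp + 30-nt ss tails) 200 nM, ATP 2 mM final; pH 8.0, 2 mM MgCl2, 2.5 ug/ml poly(dI-dC); 15 min compound preincubation; discontinuous kinetic read over 2 h at RT.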
# [8] = Quantitative high throughput screen for delayed death inhibitors of the malarial parasite plastid, 96 hour incubation (AID 488745); note: potency is the fitted concentration of half-maximal effect; nearly all actives have a fitted effect of over 70% in size
# Method in brief: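 Two-generation (96 h) exposure of luciferase-reporter P. falciparum in erythrocytes, 2% hematocrit, 0.1% parasitemia final, 37 C, 5% CO2, RPMI 1640 with 0.5% Albumax. Growth inhibition scored by reduced luminescence.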
# [9] = target: Transient receptor potential cation channel subfamily V member 1 (Homo sapiens) (UniProt Q8NER1); test: HTS Assay for Compounds that Act as Enhancers of the Vanilloid Receptor 1 (AID 488979); note: 0% is about no effect
# Method in brief: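 TRPV1 cells loaded with Fluo-8 calcium dye; compound added and Ca2+ signal (ex 480/em 520 nm) followed 3 min, then capsaicin at EC20 added and read 2 more min to detect enhancement.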
# [10] = target: Thyrotropin receptor (Homo sapiens) (UniProt P16473); test: qHTS Assay for Antagonists of the Thyroid Stimulating Hormone Receptor (AID 488980); note: 0% is about no effect
# Method in brief: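 Inhibition of cAMP raised by EC80 TSH (4 nM final) was read by HTRF, with lysate cAMP competing against cAMP-d2 for cryptate antibody after 30 min at room temperature. The cells were transfected HEK293 held in phosphodiesterase inhibitor RO 20-1724 at 70 uM.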
# [11] = target: Thyrotropin-releasing hormone receptor (Homo sapiens) (UniProt P34981); test: qHTS for Small Molecule Agonists and Allosteric Enhancers of Human TRH Receptor: Validation Screen for Agonists (AID 493127;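 active = calcium activation more than 3 SD above the typical response in the agonist read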;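 note: intracellular calcium rise by fluo-8 fluorescence before TRH EC20 addition; 0% is about no effect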); settings: TRH receptor agonist cell assay; at 2 µM; stronger effect = higher value
# Sequence of Thyrotropin-releasing hormone receptor (Homo sapiens) (P34981 whole entry, looked up): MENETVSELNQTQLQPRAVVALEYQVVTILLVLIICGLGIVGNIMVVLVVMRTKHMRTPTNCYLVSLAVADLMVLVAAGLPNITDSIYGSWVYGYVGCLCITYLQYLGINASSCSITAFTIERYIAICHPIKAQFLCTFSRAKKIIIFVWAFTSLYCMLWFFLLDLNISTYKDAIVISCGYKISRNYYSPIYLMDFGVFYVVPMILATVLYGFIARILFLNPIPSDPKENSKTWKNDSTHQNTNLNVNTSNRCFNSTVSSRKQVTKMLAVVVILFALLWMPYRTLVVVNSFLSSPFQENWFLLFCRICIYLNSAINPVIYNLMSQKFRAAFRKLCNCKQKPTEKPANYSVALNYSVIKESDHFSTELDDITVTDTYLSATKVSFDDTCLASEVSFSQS
# Method in brief: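 Kinetic fluorescence assay of agonist-induced calcium release: overnight-plated TRHR cells, room-temperature fluo-8 loading, baseline then compound addition with per-second reads.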
# [12] = target: Galactokinase (Homo sapiens) (UniProt P51570); test: qHTS Validation Assay for Inhibitors of Human Galactokinase (GALK) (AID 493189); note: 0% is about no effect
# Method in brief: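 Inhibition was measured as remaining ATP, detected by luciferase luminescence after a 1 h room-temperature reaction. Final conditions: 5 nM GALK, 100 uM galactose, 35 uM ATP, pH 8.0 HEPES buffer.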
# [13] = Validation screen for small molecules that induce DNA re-replication in SW480 colon adenocarcinoma cells (AID 504364); note: 0% is about no effect
# Method in brief: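 Hoechst-stained SW480 nuclei, imaged at 405 nm excitation after 48 hr compound exposure, were counted for elevated DNA content as the re-replication signal.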
# [14] = target: Voltage-gated inwardly rectifying potassium channel KCNH2 (Homo sapiens) (UniProt Q12809); test: qHTS Assay for Small Molecule Inhibitors of the Human hERG Channel Activity (AID 588834);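 note: top concentration of the series differs between compounds; % is set by controls: 0 for no effect and ±100 for the full control effect; lower thallium flux fluorescence means stronger hERG block; nearly all actives have a fitted effect of over 50% in size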
# Sequence of Voltage-gated inwardly rectifying potassium channel KCNH2 (Homo sapiens) (Q12809 whole entry, looked up): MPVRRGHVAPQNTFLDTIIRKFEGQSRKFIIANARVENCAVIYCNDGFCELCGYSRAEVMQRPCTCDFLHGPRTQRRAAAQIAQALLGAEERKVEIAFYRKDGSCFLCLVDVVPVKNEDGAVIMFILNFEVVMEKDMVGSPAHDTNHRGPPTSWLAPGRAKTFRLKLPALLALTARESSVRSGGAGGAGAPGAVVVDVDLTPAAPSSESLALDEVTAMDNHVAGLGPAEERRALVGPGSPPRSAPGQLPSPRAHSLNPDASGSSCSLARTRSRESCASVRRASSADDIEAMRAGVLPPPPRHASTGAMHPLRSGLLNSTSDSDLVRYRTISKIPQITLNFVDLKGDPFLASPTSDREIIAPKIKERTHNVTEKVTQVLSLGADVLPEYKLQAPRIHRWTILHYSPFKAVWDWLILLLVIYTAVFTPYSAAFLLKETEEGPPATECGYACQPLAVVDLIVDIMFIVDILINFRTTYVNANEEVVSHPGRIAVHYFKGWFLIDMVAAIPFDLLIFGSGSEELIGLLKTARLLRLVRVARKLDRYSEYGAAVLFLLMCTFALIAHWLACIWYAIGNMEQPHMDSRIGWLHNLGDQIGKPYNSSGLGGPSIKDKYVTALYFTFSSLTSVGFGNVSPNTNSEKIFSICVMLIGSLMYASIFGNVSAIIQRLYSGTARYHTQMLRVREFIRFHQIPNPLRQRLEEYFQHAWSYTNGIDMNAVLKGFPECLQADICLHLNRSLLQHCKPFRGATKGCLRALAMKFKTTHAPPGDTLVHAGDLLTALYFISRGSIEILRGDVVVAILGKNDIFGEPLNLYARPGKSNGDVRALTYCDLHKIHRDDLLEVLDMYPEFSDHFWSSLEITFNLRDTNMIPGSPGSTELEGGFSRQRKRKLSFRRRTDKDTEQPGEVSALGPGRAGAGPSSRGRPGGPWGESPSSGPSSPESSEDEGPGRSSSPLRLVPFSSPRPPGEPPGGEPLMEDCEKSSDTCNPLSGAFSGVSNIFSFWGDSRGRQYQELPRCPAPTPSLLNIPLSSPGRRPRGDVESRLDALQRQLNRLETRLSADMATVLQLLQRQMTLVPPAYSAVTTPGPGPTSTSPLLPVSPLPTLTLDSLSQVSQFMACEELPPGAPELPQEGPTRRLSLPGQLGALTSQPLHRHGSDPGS
# Method in brief: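 hERG block measured as reduced thallium-dye (FluxOR) fluorescence after stimulation buffer addition, read over 2 min. Cells were hERG-BacMam-transduced U2OS exposed to compound ~10 min […]; concentration-response fitted with Hill equation for AC50.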
# [15] = target: DNA repair nuclease/redox regulator APEX1 (Homo sapiens) (UniProt P27695); test: qHTS Validation Assay for Inhibitors of the Human Apurinic/apyrimidinic Endonuclease 1 (APE1) (AID 1705;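 note: TAMRA fluorescence gain over two minutes as APE1 cuts a quenched THF abasic duplex; % is set by controls: 0 for no effect and ±100 for the full control effect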)
# Sequence of DNA repair nuclease/redox regulator APEX1 (Homo sapiens) (P27695 whole entry, looked up): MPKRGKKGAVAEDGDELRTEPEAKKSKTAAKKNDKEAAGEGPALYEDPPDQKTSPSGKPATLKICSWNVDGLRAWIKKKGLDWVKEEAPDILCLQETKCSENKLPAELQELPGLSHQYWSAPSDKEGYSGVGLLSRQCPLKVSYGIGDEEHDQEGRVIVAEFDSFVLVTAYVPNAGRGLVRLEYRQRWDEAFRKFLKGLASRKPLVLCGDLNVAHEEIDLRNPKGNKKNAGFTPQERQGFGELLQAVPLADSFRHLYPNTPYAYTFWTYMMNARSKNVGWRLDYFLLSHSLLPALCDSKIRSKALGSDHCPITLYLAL
# Method in brief: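 Activity read as rising fluorescence (598 nm emission, 525 nm excitation) from incision of a TAMRA/BHQ-2 duplex carrying a THF abasic site (50 nM). Compound and enzyme sat 15 min at RT before substrate start; signal change between first and third 60-s reads.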
# [16] = target: RecQ-like DNA helicase BLM (Homo sapiens) (UniProt P54132); test: qHTS Validation Assay for Inhibitors of Bloom's syndrome helicase (BLM) (AID 2364);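 note: plate controls were DMSO vehicle for no effect and enzyme-free control for full effect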
# Sequence of RecQ-like DNA helicase BLM (Homo sapiens) (P54132 whole entry, looked up): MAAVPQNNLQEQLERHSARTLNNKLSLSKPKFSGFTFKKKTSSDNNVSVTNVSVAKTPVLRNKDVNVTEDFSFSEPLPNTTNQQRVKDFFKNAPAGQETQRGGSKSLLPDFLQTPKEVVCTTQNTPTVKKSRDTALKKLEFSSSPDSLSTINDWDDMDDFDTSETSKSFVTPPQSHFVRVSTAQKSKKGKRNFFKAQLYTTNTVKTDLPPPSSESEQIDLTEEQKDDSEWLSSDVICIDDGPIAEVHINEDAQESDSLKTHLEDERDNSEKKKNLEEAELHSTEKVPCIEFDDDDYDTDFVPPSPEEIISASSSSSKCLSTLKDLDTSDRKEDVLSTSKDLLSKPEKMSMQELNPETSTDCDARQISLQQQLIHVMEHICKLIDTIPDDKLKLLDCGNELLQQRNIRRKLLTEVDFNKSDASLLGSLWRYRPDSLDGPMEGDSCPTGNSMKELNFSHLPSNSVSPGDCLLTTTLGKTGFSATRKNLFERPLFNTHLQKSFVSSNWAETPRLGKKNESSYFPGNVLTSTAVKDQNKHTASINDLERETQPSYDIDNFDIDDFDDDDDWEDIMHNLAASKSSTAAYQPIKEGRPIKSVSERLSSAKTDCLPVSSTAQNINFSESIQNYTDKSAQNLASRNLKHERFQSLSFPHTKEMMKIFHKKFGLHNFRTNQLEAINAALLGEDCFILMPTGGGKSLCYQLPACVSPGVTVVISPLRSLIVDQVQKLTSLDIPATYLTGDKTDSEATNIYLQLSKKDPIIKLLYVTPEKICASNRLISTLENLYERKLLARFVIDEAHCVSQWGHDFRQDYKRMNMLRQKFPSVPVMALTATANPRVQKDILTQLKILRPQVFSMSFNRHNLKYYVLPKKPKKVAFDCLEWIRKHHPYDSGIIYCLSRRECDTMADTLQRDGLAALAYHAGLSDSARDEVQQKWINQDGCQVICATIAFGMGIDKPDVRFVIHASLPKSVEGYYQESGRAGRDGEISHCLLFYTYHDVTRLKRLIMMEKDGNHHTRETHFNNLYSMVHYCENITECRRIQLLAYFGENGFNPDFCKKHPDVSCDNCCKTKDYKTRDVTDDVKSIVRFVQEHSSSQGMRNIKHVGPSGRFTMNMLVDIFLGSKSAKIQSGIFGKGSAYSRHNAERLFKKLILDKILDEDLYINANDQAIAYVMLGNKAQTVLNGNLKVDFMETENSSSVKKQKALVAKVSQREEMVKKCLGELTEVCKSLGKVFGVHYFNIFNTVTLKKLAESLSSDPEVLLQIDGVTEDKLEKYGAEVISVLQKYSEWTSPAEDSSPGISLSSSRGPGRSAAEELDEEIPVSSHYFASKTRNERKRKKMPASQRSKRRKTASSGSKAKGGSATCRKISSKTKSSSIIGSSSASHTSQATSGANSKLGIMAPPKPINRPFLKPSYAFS
# Method in brief: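 50 nM BLM preincubated 15 min at room temperature with compound in pH 8.0 Tris buffer containing 2.5 ug/ml poly(dI-dC); started with 200 nM TAMRA/BHQ-2 forked duplex and 2 mM ATP (final). Unwinding read as TAMRA fluorescence increase, two reads 2 h apart.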
# [17] = Validation screen for small molecules that induce DNA re-replication in MCF 10A normal breast cells (AID 463097); note: 0% is about no effect; nearly all actives have a fitted effect of over 60% in size
# Method in brief: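 Read-out is Hoechst total nuclear intensity by fluorescence scanning imager, flagging increased high-DNA-content nuclei. Compounds were incubated with MCF 10A cells for 48 hr (37 C, 5% CO2) before 40 min staining.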
# [18] = Quantitative high throughput screen for delayed death inhibitors of the malarial parasite plastid, 48 hour incubation (AID 488752); note: potency is the fitted concentration of half-maximal effect; nearly all actives have a fitted effect of over 65% in size
# Method in brief: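 Cultures: infected erythrocytes at final 2% hematocrit and 0.1% parasitemia in Albumax-supplemented RPMI. Parasites express integrated firefly luciferase. Incubation with compound lasts 48 h before luminescent detection of remaining reporter activity.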
# [19] = target: Catechol O-methyltransferase (Homo sapiens) (UniProt P21964); test: Confirmatory Screen for Target Class Profiling of Small Molecule Inhibitors of Methyltransferases (AID 1745852; calls by dose curve; note: potency is the fitted concentration of half-maximal effect; for activity change, negative = inhibition: % is set by controls: 0 for no effect and ±100 for the full control effect); settings: MTase-Glo luminescence, SAH detection, recombinant enzyme; measured here: COMT max response; stronger effect = lower value
# Sequence of Catechol O-methyltransferase (Homo sapiens) (P21964 whole entry, looked up): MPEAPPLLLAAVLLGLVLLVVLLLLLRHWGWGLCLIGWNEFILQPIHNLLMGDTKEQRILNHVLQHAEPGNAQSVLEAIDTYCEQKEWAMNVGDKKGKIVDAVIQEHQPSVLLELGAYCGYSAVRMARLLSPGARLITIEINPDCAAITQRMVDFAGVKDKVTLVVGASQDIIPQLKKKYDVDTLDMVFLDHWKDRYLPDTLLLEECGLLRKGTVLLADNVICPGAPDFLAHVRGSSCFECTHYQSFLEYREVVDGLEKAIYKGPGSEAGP
# [20] = target: Guanidinoacetate N-methyltransferase (Homo sapiens) (UniProt Q14353); test: as above; settings: activity change, negative = inhibition: at 57.3 µM (top of the series) unless noted
# [21] = target: Nicotinamide N-methyltransferase (Homo sapiens) (UniProt P40261); test: as above; settings: MTase-Glo luminescence, SAH detection, recombinant enzyme; measured here: NNMT max response; stronger effect = lower value
# Sequence of Nicotinamide N-methyltransferase (Homo sapiens) (P40261 whole entry, looked up): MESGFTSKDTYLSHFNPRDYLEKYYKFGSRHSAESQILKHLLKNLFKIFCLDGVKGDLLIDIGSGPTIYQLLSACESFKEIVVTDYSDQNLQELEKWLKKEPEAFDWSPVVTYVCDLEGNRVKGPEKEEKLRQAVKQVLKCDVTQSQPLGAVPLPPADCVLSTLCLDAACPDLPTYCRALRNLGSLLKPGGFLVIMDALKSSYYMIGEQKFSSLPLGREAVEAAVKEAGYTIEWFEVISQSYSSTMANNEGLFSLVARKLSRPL
# [22] = target: Phenylethanolamine N-methyltransferase (Homo sapiens) (UniProt P11086); test: as above; settings: MTase-Glo luminescence, SAH detection, recombinant enzyme; measured here: PNMT max response; stronger effect = lower value
# Sequence of Phenylethanolamine N-methyltransferase (Homo sapiens) (P11086 whole entry, looked up): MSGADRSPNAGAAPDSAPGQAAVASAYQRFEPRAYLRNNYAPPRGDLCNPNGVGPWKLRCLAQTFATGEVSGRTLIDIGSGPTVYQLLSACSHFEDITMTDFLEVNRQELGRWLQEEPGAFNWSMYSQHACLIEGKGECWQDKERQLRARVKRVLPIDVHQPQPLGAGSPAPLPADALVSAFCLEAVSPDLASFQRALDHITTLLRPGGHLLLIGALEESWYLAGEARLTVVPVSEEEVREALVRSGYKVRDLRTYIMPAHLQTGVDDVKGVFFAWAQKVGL
smiles,measurement,setting,value
Nc1nc(Cl)nc2c1ncn2[C@@H]1O[C@H](CO)[C@H](O)[C@H]1O,outcome,[1],inactive
same,Potency,[2],inactive
same,Potency,[3],11.2 µM (active)
same,Potency,[4],7.08 µM (active)
same,Potency,[5],inactive
same,outcome,[6],inactive
same,outcome,[7],inactive
same,Potency,[8],5.22 µM (active)
same,outcome,[9],inactive
same,outcome,[10],inactive
same,activation,[11],1.31% (inactive)
same,outcome,[12],inactive
same,Potency,[13],inactive
same,Potency,[14],inactive
C=C[C@@H]1CN2CC[C@@H]1C[C@@H]2[C@H](O)c1ccnc2ccc(OC)cc12,Potency,[15],inactive
same,outcome,[1],inactive
same,Potency,[5],126 nM (active)
same,outcome,[6],inactive
same,outcome,[7],inactive
same,Potency,[16],inactive
same,Potency,[17],inactive
same,Potency,[8],0.0165 µM (active)
same,Potency,[18],26.2 nM (active)
same,Potency,[13],inactive
CCNc1ncc(CN2CCN(c3ccncc3)CC2)cn1,activity,[19],4.09%
same,"activity change, negative = inhibition",[20],1.98%
same,activity,[21],-0.695%
same,activity,[22],1.91%
O=C(NCc1ccc2c(c1)OCO2)c1sc(=S)n2c1[nH]c(=O)c1ccccc12,activity,[19],-46.4%
same,Potency,[20],27.1 µM (active)
same,activity,[21],-20.7%
same,activity,[22],-48.8%
CC1=C[C@@H](CN(CC2CC2)CC2CC2)[C@H](C(C)C)C[C@H]1Cc1nc2ccncc2[nH]1,activity,[19],3.81%
same,"activity change, negative = inhibition",[20],4.35% [at 85.7 µM]
same,activity,[21],-1.17%
same,activity,[22],3.65%
CN(C)CCOCC1(C)COc2ccc(C(=O)Nc3ccc4[nH]ccc4c3)cc2N1 (stereo not given),activity,[19],1.58%
same,"activity change, negative = inhibition",[20],9.89% [at 85.7 µM]
same,activity,[21],2.73%
same,activity,[22],0.534%
CN1CCC(N2C[C@@H]3C[C@H]2C(=O)N(CC2CC2)c2ccccc2O3)CC1,activity,[19],4.01%
same,"activity change, negative = inhibition",[20],2.68% [at 85.7 µM]
same,activity,[21],-1.59%
same,activity,[22],3.64%
CCCC1c2cccn2CCN1C(=O)Nc1cccc(C(F)(F)F)c1 (stereo not given),activity,[19],-5.53%
same,"activity change, negative = inhibition",[20],-0.7%
same,activity,[21],-7.32%
same,activity,[22],-5.65%
CCNc1nccc(N2CCC(CC(=O)NCC(C)C)CC2)n1,activity,[19],-2.4%
same,"activity change, negative = inhibition",[20],-5.08%
same,activity,[21],-6.4%
same,activity,[22],-1.27%
Cc1ccc(Cn2c(=O)c3ccccc3n3c(CCC(=O)NCCN4CCCC4)nnc23)cc1,activity,[19],-6.32%
same,"activity change, negative = inhibition",[20],-1.98%
same,activity,[21],-16.1%
same,activity,[22],-2.34%
CCNc1nccc(N2CCC(CC(=O)N3CCN(c4ccccc4F)CC3)CC2)n1,activity,[19],6.4%
same,"activity change, negative = inhibition",[20],4.58%
same,activity,[21],2.88%
same,activity,[22],5.27%
O=C1c2ccccc2C(=O)c2cc(S(=O)(=O)N(CCO)CCO)ccc21,activity,[19],-23%
same,"activity change, negative = inhibition",[20],2.27%
same,activity,[21],-1.51%
same,activity,[22],-73.8%
CCCC1c2cccn2CCN1C(=O)Nc1ccc(Br)cc1F (stereo not given),activity,[19],-8.21%
same,"activity change, negative = inhibition",[20],-4.98%
same,activity,[21],-17%
same,activity,[22],-10.2%
CC(C)Cn1c(=O)c2ccccc2n2c(CCC(=O)NCCc3ccc(Cl)cc3)nnc12,activity,[19],-5.92%
same,"activity change, negative = inhibition",[20],-1.54%
same,activity,[21],-41%
same,activity,[22],-6.54%
Cc1ccccc1Sc1ccc(/C=C2\SC(=S)NC2=O)cc1[N+](=O)[O-],activity,[19],-5.04%
same,Potency,[20],42.9 µM (active)
same,activity,[21],-72.5%
same,activity,[22],-30.1%
CC(C)NC(=O)c1ccccc1OCC1CCCN(Cc2cn(C)c3ccccc23)C1 (stereo not given),activity,[19],8.45%
same,"activity change, negative = inhibition",[20],14.4%
same,activity,[21],4.67%
same,activity,[22],10.4%
O=C(CCCc1nnc2n3nc(-c4ccccc4)nc3c3ccccc3n12)NCCCN1CCCCC1,activity,[19],-1.71%
same,"activity change, negative = inhibition",[20],0%
same,activity,[21],2.5%
same,activity,[22],0.451%
CCCC1c2cccn2CCN1C(=O)Nc1cc(Cl)c(OC)cc1OC (stereo not given),activity,[19],-9.49%
same,"activity change, negative = inhibition",[20],-6.89%
same,activity,[21],-17.5%
same,activity,[22],-8.84%
CC(C)Cn1c(=O)c2ccccc2n2c(CCC(=O)N3CCC(Cc4ccccc4)CC3)nnc12,activity,[19],-2.5%
same,"activity change, negative = inhibition",[20],0.755%
same,activity,[21],-56.6%
same,activity,[22],-9.36%
CC1CC(C)CN(S(=O)(=O)c2ccc3c(c2)oc(=O)n3CC(=O)Nc2ccc(Cl)cc2)C1 (stereo not given),activity,[19],-4.03%
same,"activity change, negative = inhibition",[20],-1.24%
same,activity,[21],-8.67%
same,activity,[22],-61.6%
O=C(Nc1ccc2ncnc(N3CCCCC3)c2c1)c1cc(F)ccc1F,activity,[19],-70.5%
same,Potency,[20],21.5 µM (active)
same,activity,[21],-79.2%
same,activity,[22],-80.3%
NC(=O)C1(N2CCCCC2)CCN(c2nc3c(S(=O)(=O)c4ccccc4)nnn3c3ccccc23)CC1,activity,[19],-1.9%
same,"activity change, negative = inhibition",[20],0%
same,activity,[21],-8.86%
same,activity,[22],-8.88%
CC1(C(=O)NC2CCCC2)Cn2c(c(-n3cccc3)c3ccccc32)C(=O)N1Cc1ccccn1 (stereo not given),activity,[19],1.3%
same,"activity change, negative = inhibition",[20],1.85%
same,activity,[21],-46.2%
same,activity,[22],0%
COc1ccc2c(c1)C(CN1CCN(c3ccc4oc(C(=O)O)cc4c3Cl)CC1)=CC(C)(C)CO2,activity,[19],-4.38%
same,"activity change, negative = inhibition",[20],0.273%
same,activity,[21],-9.6%
same,activity,[22],3.5%
O=C(NCCc1ccc(Cl)cc1)c1ccc2c(=O)[nH]c3c(C(=O)NC4CCCC4)sc(=S)n3c2c1,activity,[19],-38.3%
same,Potency,[20],27.1 µM (active)
same,activity,[21],-77.1%
same,activity,[22],-66.5%
C[C@H]1CN(C(=O)Nc2ccc(F)cc2F)C[C@@H]1c1nc(-c2ccccc2)no1,activity,[19],6.81%
same,Potency,[20],0.769 µM (active)
same,activity,[21],-92.4%
same,activity,[22],9.33%
